# From the supplement of paper PMC6411743
# ± gives the standard deviation of the averaged measurements. Targets with the largest changes are over-represented here; the source holds about 6,200 in all.
# Assays:
# Assay in all cases: NP40-soluble protein abundance relative to vehicle (solubility fold change) (ratio); higher = more soluble protein in presence of AMP-PNP
# A0A087WXD1|Q96T83 = target: T1, A0A087WXD1|Q96T83 (UniProt Q96T83)
# T1 sequence (whole entry): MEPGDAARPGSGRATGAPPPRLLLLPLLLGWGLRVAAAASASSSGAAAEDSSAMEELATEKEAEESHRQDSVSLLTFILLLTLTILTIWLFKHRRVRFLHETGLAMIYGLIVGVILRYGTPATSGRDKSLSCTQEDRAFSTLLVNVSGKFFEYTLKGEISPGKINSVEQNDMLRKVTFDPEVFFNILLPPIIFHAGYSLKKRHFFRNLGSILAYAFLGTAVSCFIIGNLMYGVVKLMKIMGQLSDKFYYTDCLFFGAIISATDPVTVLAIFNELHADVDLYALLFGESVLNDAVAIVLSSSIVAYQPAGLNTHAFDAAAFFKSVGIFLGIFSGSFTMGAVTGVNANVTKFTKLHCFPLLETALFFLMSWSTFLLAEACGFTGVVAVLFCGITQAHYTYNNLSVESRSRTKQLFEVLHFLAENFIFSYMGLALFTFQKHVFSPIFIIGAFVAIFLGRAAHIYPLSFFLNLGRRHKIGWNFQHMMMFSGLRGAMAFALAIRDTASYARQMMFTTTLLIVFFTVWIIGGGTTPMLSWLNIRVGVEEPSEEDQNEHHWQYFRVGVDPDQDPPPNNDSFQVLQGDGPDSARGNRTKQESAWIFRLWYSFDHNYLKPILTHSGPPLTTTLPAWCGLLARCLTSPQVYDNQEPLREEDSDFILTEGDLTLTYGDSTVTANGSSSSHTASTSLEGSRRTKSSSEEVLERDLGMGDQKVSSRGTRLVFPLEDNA
# Summary of the method: (§1)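 Jurkat crude lysate prepared with a Dounce homogeniser was treated at eight concentrations spanning 0.1 to 10 mM, 10 min at room temperature then 3 min at 37 °C. Solubilisation with 0.8% NP40 and benzonase and ultracentrifugation preceded TMT labelling of the supernatant for LC-MS/MS. Fold change against the detergent-processed vehicle was determined per replicate from vsn-normalised intensities, across three independent experiments.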
# [1] = target: A0A087WY00|F8W6H6|Q9Y4I1|Q9Y4I1-2|G3V394|Q9Y4I1-3 (UniProt Q9Y4I1)
# Summary of the method: as §1
# A0A087WYG2|E9PFH7|Q9UPT6 = target: T2, A0A087WYG2|E9PFH7|Q9UPT6 (UniProt Q9UPT6)
# T2 sequence (whole entry): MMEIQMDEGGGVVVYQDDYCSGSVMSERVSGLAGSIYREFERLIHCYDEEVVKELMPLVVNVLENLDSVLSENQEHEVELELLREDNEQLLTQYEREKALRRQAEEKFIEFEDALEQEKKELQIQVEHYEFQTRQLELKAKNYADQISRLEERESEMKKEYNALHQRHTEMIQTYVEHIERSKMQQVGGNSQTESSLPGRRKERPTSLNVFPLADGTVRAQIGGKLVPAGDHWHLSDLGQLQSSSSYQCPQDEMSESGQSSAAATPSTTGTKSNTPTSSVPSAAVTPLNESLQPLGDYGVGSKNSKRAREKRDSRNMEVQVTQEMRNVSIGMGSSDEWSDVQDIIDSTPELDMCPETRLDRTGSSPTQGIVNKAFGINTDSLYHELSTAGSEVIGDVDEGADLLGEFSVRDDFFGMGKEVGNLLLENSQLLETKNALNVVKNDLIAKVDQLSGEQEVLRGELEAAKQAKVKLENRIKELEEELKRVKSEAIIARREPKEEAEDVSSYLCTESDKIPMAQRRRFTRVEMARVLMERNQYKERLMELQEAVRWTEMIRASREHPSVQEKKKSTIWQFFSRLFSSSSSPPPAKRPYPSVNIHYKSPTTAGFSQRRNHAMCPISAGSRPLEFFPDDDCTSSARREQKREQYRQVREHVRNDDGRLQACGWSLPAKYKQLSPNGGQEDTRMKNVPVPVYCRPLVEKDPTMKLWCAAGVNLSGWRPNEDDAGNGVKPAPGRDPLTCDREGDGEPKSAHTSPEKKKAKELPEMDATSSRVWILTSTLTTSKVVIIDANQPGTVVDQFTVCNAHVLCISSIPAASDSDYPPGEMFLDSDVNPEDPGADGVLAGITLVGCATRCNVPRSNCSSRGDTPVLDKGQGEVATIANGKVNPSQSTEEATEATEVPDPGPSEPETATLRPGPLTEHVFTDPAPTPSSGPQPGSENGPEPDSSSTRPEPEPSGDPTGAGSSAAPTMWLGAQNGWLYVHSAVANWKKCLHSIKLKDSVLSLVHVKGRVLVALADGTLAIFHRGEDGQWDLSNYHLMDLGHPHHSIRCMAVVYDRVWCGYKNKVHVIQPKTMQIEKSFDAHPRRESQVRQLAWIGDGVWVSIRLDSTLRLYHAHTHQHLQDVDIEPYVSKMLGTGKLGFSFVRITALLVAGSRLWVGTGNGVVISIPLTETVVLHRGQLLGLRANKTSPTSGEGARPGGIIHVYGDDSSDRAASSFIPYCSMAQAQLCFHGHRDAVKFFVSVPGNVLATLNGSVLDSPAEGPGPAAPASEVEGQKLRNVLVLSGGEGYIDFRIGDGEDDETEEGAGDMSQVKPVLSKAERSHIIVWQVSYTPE
# Summary of the method: as §1
# A0A087WYN9|Q7Z478 = target: T3, A0A087WYN9|Q7Z478 (UniProt Q7Z478)
# T3 sequence (whole entry): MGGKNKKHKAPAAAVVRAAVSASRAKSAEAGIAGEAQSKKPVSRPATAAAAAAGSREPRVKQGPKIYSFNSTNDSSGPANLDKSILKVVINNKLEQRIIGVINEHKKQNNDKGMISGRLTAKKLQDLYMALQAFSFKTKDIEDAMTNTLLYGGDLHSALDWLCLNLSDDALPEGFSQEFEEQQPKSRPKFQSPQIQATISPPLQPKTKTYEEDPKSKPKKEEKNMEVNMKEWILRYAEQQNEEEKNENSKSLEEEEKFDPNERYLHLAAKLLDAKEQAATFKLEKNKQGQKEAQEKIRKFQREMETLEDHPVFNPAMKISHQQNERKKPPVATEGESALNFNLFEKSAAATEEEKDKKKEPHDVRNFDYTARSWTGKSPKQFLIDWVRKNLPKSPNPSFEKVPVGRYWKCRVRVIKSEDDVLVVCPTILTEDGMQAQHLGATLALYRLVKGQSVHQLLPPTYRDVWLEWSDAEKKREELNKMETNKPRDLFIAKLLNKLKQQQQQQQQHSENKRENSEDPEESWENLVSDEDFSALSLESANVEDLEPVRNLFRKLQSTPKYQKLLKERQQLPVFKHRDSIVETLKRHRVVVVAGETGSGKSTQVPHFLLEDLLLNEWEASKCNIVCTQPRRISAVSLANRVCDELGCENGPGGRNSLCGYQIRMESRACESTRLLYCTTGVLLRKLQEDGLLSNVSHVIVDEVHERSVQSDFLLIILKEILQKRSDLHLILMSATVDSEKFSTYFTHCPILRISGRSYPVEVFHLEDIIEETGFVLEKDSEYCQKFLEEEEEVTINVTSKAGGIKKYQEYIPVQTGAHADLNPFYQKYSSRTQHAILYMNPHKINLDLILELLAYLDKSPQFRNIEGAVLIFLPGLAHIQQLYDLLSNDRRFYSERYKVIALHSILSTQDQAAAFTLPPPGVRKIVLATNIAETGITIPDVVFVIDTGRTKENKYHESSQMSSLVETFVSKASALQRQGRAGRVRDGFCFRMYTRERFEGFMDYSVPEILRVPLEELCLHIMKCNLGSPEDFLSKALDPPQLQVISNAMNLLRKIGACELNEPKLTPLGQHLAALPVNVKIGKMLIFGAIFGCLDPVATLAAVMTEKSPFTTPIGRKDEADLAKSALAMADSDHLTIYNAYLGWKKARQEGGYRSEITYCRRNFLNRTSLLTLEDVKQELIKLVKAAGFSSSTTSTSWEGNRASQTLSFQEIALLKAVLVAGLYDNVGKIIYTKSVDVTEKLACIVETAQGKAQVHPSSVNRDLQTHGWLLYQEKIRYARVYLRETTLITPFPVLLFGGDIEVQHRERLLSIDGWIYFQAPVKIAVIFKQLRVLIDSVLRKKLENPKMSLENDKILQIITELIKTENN
# Summary of the method: as §1
# A0A087WZ62 = test system: A0A087WZ62
# Summary of the method: as §1
# Chain of A0A087WY00|F8W6H6|Q9Y4I1|Q9Y4I1-2|G3V394|Q9Y4I1-3 (Q9Y4I1 whole entry, one chain of several): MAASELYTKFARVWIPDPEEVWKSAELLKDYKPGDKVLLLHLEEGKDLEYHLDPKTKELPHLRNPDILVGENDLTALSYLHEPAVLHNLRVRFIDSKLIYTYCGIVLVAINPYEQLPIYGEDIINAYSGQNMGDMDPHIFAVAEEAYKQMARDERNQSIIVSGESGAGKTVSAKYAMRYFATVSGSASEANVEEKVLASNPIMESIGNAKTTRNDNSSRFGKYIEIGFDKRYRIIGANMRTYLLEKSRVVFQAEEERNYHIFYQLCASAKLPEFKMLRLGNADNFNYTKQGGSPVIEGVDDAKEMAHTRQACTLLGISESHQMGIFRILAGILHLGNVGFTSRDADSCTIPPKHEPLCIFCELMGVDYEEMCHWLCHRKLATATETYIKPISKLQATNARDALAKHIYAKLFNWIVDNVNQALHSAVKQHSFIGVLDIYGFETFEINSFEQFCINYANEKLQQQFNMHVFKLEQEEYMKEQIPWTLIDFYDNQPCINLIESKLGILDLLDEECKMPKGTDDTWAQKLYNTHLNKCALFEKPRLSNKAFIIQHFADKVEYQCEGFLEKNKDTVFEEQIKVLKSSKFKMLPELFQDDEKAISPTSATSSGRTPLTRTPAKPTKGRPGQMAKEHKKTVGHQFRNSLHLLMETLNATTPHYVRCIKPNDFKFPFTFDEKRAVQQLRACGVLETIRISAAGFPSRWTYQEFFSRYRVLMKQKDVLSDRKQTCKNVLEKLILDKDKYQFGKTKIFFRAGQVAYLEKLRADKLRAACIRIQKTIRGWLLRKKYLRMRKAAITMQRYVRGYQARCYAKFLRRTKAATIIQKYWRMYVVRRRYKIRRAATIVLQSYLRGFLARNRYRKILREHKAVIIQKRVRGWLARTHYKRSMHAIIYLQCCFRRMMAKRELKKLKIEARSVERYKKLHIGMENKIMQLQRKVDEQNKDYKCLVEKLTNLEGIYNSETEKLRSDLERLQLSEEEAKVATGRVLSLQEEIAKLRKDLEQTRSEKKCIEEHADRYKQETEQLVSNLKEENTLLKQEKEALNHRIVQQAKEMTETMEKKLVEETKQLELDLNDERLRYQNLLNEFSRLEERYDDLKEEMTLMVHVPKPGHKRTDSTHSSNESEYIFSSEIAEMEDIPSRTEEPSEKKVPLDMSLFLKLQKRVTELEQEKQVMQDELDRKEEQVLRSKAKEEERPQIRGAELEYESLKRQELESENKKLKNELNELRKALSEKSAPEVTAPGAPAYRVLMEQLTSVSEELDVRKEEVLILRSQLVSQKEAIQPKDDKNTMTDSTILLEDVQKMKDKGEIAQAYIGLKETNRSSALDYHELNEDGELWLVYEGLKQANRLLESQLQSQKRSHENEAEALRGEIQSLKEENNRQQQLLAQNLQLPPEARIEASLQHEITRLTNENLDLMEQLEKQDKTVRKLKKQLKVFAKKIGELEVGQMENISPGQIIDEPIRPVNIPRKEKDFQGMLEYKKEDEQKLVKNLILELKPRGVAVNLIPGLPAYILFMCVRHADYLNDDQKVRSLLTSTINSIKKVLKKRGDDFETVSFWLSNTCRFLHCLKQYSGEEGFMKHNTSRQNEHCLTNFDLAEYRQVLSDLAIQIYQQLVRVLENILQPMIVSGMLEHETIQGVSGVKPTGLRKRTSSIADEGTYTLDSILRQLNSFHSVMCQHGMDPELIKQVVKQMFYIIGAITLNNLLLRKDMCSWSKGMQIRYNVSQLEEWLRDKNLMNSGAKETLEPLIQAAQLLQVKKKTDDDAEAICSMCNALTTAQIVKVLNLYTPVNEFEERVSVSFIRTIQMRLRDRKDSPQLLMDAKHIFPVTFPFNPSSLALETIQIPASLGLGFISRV
smiles,measurement,setting,value
Nc1ncnc2c1ncn2[C@@H]1O[C@H](COP(=O)(O)OP(=O)(O)NP(=O)(O)O)[C@@H](O)[C@H]1O [adenylyl imidodiphosphate],NP40-soluble protein abundance,A0A087WXD1|Q96T83; concentration: 1mM,0.971 ± 0.05
same,NP40-soluble protein abundance,A0A087WXD1|Q96T83; concentration: 2mM,0.973 ± 0.015
same,NP40-soluble protein abundance,A0A087WXD1|Q96T83; concentration: 4mM,0.958 ± 0.033
same,NP40-soluble protein abundance,A0A087WXD1|Q96T83; concentration: 6mM,0.948 ± 0.038
same,NP40-soluble protein abundance,A0A087WXD1|Q96T83; concentration: 8mM,0.935 ± 0.027
same,NP40-soluble protein abundance,A0A087WXD1|Q96T83; concentration: 10mM,0.9324 ± 0.0081
same,NP40-soluble protein abundance,[1]; concentration: 1mM,1.9 ± 0.27
same,NP40-soluble protein abundance,[1]; concentration: 2mM,1.97 ± 0.29
same,NP40-soluble protein abundance,[1]; concentration: 4mM,2.07 ± 0.28
same,NP40-soluble protein abundance,[1]; concentration: 6mM,2 ± 0.31
same,NP40-soluble protein abundance,[1]; concentration: 8mM,1.96 ± 0.29
same,NP40-soluble protein abundance,[1]; concentration: 10mM,2.01 ± 0.24
same,NP40-soluble protein abundance,A0A087WYG2|E9PFH7|Q9UPT6; concentration: 1mM,1.01 ± 0.034
same,NP40-soluble protein abundance,A0A087WYG2|E9PFH7|Q9UPT6; concentration: 2mM,1.03 ± 0.025
same,NP40-soluble protein abundance,A0A087WYG2|E9PFH7|Q9UPT6; concentration: 4mM,1.03 ± 0.025
same,NP40-soluble protein abundance,A0A087WYG2|E9PFH7|Q9UPT6; concentration: 6mM,0.988 ± 0.026
same,NP40-soluble protein abundance,A0A087WYG2|E9PFH7|Q9UPT6; concentration: 8mM,0.981 ± 0.022
same,NP40-soluble protein abundance,A0A087WYG2|E9PFH7|Q9UPT6; concentration: 10mM,1 ± 0.023
same,NP40-soluble protein abundance,A0A087WYN9|Q7Z478; concentration: 1mM,1.31 ± 0.067
same,NP40-soluble protein abundance,A0A087WYN9|Q7Z478; concentration: 2mM,1.49 ± 0.079
same,NP40-soluble protein abundance,A0A087WYN9|Q7Z478; concentration: 4mM,1.73 ± 0.18
same,NP40-soluble protein abundance,A0A087WYN9|Q7Z478; concentration: 6mM,1.9 ± 0.22
same,NP40-soluble protein abundance,A0A087WYN9|Q7Z478; concentration: 8mM,2.01 ± 0.24
same,NP40-soluble protein abundance,A0A087WYN9|Q7Z478; concentration: 10mM,2.1 ± 0.29
same,NP40-soluble protein abundance,A0A087WZ62; concentration: 1mM,0.976 ± 0.026
same,NP40-soluble protein abundance,A0A087WZ62; concentration: 2mM,0.963 ± 0.027
same,NP40-soluble protein abundance,A0A087WZ62; concentration: 4mM,0.931 ± 0.022
